Consider 40 compounds from PubChem BioAssay (EPA / NIEHS).

Where “and” joins values, the source holds several entries; their conditions need not be identical. Identical values can stand only once. Calls of active or inactive are those of the source. The calls were made as follows: active = hit-call score of the fitted dose curve at least 0.9, where 1 is the maximum; inactive = score below 0.9.

As usually defined, the AC50 is the midpoint of the concentration-response curve, whichever way the signal moves.

Read-out in the experiment: Tissue plasminogen activator (tPA), PLAT (gene 5327)
As to the kind of experiment: BSK_BF4T_tPA: BioMAP Diversity Plus: BF4T Assay for Tissue plasminogen activator (tPA) Biomarker Activity (AID 2284272). The note with it: primary human bronchial epithelial cells with fibroblasts. As to the method:
BSK_BF4T is a cell-based, multiplexed-readout assay that uses bronchial epithelial cells and dermal fibroblasts, a human vascular primary cell, with measurements taken at 24 hours after chemical dosing in a microplate: 96-well plate.BSK_BF4T_tPA is an assay component measured in the BSK_BF4T assay. It measures tPA antibody related to regulation of gene expression using ELISA technology.Data from the assay component BSK_BF4T_tPA was analyzed at the endpoint, BSK_BF4T_tPA, in the positive analysis fitting direction relative to DMSO as the negative control and baseline of activity. Using a type of binding reporter, gain or loss-of-signal activity can be used to understand protein changes. To generalize the intended target to other relatable targets, this assay endpoint is annotated to the 'protease' intended target family, where the subfamily is 'serine protease'.
The levels of cell surface (or secreted, indicated by the prefix "s") biomarker endpoints were measured by ELISA. Overt cytotoxicity to cells in confluent adherent cultures (all systems other than the BT system) was assessed by measuring total protein levels using sulforhodamine B (SRB) staining in parallel cultures at the time of biomarker measurements, indicated as SRB endpoints. For proliferation assays for adherent cell types, individual cell types are cultured at sub-confluence and relative cell numbers quantified by SRB staining at time points optimized for each system (48 h: 3C and CASM3C systems; 72 h: BT and HDF3CGF systems; 96 h: SAg system). SRB was performed by staining cells with 0.1% SRB after fixation with 10% TCA and reading wells at 560 nm.Viability and proliferation of PBMC (T cells) was quantified by Alamar Blue reduction for the SAg and BT systems. For PBMC viability (referred to as PBMC Cytotoxicity within the assay endpoint names), cells were plated (75,000/well in a 96-well plate) and then chemical samples added for 1 h before addition of activators, SEB and TSST-1 (20 ng/mL final concentration each). Cells were incubated for 90 h. Then, Alamar Blue (20 uL/well) (Invitrogen, Cat DAL1100) was added for 6 h, and the plates were read with a fluorescence microplate reader at 546/580 nm (excitation/emission). For PBMC proliferation, cells were plated and activated as above but incubated for only 16 h prior to addition of Alamar Blue. Plates were read after 6 h.
`NC(=O)C(F)(F)C(F)(F)C(F)(F)C(F)(F)F`: the outcome was inactive.

On to `FC(F)(Br)C(F)(F)C(F)(F)C(F)(F)C(F)(F)C(F)(F)Br`, for which the outcome was inactive. Take `O=S(=O)(OCC(F)F)C(F)(F)F`: the outcome was inactive. For `FC(F)(F)C(F)(F)C(F)(F)C(F)(F)C(F)(F)C(F)(F)C(F)(F)C(F)(F)F`, the result was inactive. As for `C=CC(=O)OCC(F)(F)C(F)(F)C(F)(F)C(F)(F)COC(=O)C=C`, the AC50 was 8.21 µM (active) and 9.07 µM (active). With `FC(F)(F)C(F)(F)C(F)(F)C(F)(F)CCI`, the result was inactive. As to `FC(F)(F)C(F)(F)C(F)(F)C(F)(F)C(F)(F)C(F)(F)C(F)(F)C(F)(F)CCS`, the outcome was inactive. In the case of `FC(F)(F)C(F)(F)C(F)(F)C(F)(F)C(F)(F)C(F)(F)CCS`, the outcome was inactive. As to `O=C(O)C(F)(F)C(F)(F)C(F)(F)F`, the result was inactive.

For the compound `O=S(=O)(OCCOC(F)(F)F)C(F)(F)F`, the result was inactive. Consider `OCC(F)(F)C(F)(F)C(F)(F)F`, for which the outcome was inactive. In the case of `C=CC(F)(F)C(F)(F)C(F)(F)C(F)(F)C(F)(F)C(F)(F)C(F)(F)C(F)(F)C=C`, the result was inactive.

For the compound `O=S(=O)(O)C(F)(F)C(F)(F)C(F)(F)C(F)(F)C(F)(F)C(F)(F)C(F)(F)F`, the result was inactive. With `O=C(O)C(F)(F)C(F)(F)C(F)(F)C(F)(F)C(F)(F)C(F)(F)C(F)(F)C(F)(F)Cl`, the half-maximal activity concentration (AC50) was 10.7 µM (active) and 5.95 µM (active). On to `O=C(O)C(F)(F)C(F)(F)F`, for which the outcome was inactive. Still for that read-out and setting: next, `N=C(N)C(F)(F)C(F)(F)C(F)(F)C(F)(F)C(F)(F)C(F)(F)C(F)(F)F`: “inactive”; `O=C(CC(=O)C(F)(F)C(F)(F)F)C(F)(F)F`: “inactive”.

For the compound `O=C(O)C=C(C(F)(F)F)C(F)(F)F`, the AC50 was 8.23 µM (active) and 1.27 µM (active). Take `O=C(Cl)C(F)(F)C(F)(F)C(F)(F)C(F)(F)C(F)(F)C(F)(F)C(F)(F)C(F)(F)F`: the half-maximal activity concentration (AC50) was 28 µM (active) and 22.9 µM (active) and 20.9 µM (active). Consider `COC(=O)CCC(F)(F)C(F)(F)C(F)(F)C(F)(F)F`, for which the outcome was inactive. As to `FC(F)(F)C(F)(F)C(F)(F)CI`, the outcome was inactive.

Turning to `C=C(C)C(=O)OCC(F)(F)C(F)(F)C(F)(F)C(F)(F)C(F)(F)C(F)(F)C(F)(F)F`, the result was inactive.

As to `O=C(O)C(F)(F)C(F)(F)C(F)F`, the outcome was inactive. As to `O=P(O)(O)OCCC(F)(F)C(F)(F)C(F)(F)C(F)(F)C(F)(F)C(F)(F)F`, the outcome was inactive.

Regarding `FC(F)(F)C(F)(F)C(F)(F)C(F)(F)C(F)(F)C(F)(F)C(F)(F)Br`, the result was inactive. Consider `O=C(O)C(F)(F)C(F)(F)C(F)(F)C(F)(F)C(F)(F)C(F)(F)C(F)(F)C(F)(F)C(F)(F)C(F)F`, for which the AC50 was 9.23 µM (active) and 5.95 µM (active). The same measure, in the same setting: the figure for `OCCCC(F)(F)C(F)(F)C(F)(F)C(F)(F)C(F)(F)C(F)(F)C(F)(F)F` is 56.6 µM (active) and 47.7 µM (active). Regarding `OCCCC(F)(F)C(F)(F)C(F)(F)F`, the result was inactive. Regarding `C=CC(F)(F)C(F)(F)C(F)(F)C(F)(F)C(F)(F)C(F)(F)C(F)(F)C(F)(F)F`, the outcome was inactive. In the case of `O=C(O)C(F)(F)C(F)(F)OC(F)(F)F`, the outcome was inactive.

Regarding `FC1CC(F)(F)C(F)(F)C1(F)F` (stereo not given), the outcome was inactive. In the case of `C=CC(=O)OCC(F)(F)C(F)(F)C(F)(F)C(F)(F)C(F)(F)C(F)(F)C(F)(F)F`, the result was inactive.

Turning to `O=C(O)C(F)(OC(F)(F)C(F)(OC(F)(F)C(F)(F)C(F)(F)F)C(F)(F)F)C(F)(F)F` (stereo not given), the result was inactive.

For the compound `CCCCCCCCC(F)(F)C(F)(F)C(F)(F)C(F)(F)C(F)(F)C(F)(F)F`, the result was inactive. On to `C=C(C)C(=O)OCC(F)(F)C(F)(F)C(F)(F)F`, for which the outcome was inactive. For the compound `FC(F)(I)C(F)(F)C(F)(F)C(F)(F)I`, the AC50 is 39.8 µM (active) and 46.2 µM (active) and 48.8 µM (active). `O=C(O)C(F)(F)C(F)(F)C(F)(F)C(F)(F)C(F)(F)C(F)(F)C(F)(F)C(F)(F)C(F)(F)C(F)(F)C(F)(F)C(F)(F)F`: the outcome was inactive.

As for `O=C(O)C(F)(F)C(F)(F)C(F)(F)C(F)(F)F`, the outcome was inactive. Take `O=C(O)C(F)(F)C(F)(F)C(F)(F)C(F)(F)C(F)(F)C(F)(F)C(F)(F)C(F)(F)C(F)(F)C(F)(F)C(F)(F)C(F)(F)C(F)(F)F`: the result was inactive. As for `OCC(F)(F)C(F)(F)C(F)(F)C(F)(F)C(F)(F)C(F)(F)F`, the outcome was inactive.
